Compound activity (PubChem)
Compounds with a hit are over-represented: about 1.6% of the library has one in this group of screens.
RAD54 inh = inhibitors of human RAD54 branch migration, primary screen, biochemical, fluorescence, single point; RAD54 Holliday junction branch migration, FAM/BHQ fluorescence; inhibition, % at 10.4 µM; actives 0.14% (n = 360,000); AID 602329, 2012;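 active = mean normalized replicate activity at least 40 and at least half of replicates scoring 40 or more; inconclusive = only one of the two criteria met; inactive = mean below 40 and under half of replicates reaching 40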;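 also: inhibitors cause a drop in the FAM fluorescence signal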
Glyco luc inh = increase of ERlucT glycosylation luciferase signal, primary screen, N-linked glycosylation inhibitor project, D54 ERlucT cells, luminescence, set 2; D54 ERlucT glycosylation luciferase reporter, 24 h; percent of 100 nM tunicamycin response; reporter increase, % at 12.5 µM; actives 0.23% (n = 360,000);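 active = mean luciferase reporter signal, scaled so untreated is 0 and the glycosylation-blocking control 100, at or above a set limit in every replicate; inconclusive = mean reaches the limit but not every replicate does; inactive = mean below the limit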;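 also: luciferase carries N-glycosylation sites so blocking glycosylation raises the light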
ABCB6 inh 2 = ABCB6 transporter inhibitors, primary screen, K562-ABCB6 cells, flow cytometry, MLPCN library; fluorescence ratio to DMSO, % at 10 µM; actives 0.19% (n = 360,000); K562-ABCB6 porphyrin accumulation, 1 h; stronger effect = lower value; ATP-binding cassette sub-family B member 6 (Homo sapiens), Q9NP58;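 active = fluorescence ratio to DMSO below 75%, the collection mean minus 3 SD; inconclusive = too few cells collected in the well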;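 also: signal is porphyrin accumulated inside mitochondria; lower ratio means ABCB6 inhibition with less porphyrin fluorescence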
Target sequence (Q9NP58 whole entry, looked up): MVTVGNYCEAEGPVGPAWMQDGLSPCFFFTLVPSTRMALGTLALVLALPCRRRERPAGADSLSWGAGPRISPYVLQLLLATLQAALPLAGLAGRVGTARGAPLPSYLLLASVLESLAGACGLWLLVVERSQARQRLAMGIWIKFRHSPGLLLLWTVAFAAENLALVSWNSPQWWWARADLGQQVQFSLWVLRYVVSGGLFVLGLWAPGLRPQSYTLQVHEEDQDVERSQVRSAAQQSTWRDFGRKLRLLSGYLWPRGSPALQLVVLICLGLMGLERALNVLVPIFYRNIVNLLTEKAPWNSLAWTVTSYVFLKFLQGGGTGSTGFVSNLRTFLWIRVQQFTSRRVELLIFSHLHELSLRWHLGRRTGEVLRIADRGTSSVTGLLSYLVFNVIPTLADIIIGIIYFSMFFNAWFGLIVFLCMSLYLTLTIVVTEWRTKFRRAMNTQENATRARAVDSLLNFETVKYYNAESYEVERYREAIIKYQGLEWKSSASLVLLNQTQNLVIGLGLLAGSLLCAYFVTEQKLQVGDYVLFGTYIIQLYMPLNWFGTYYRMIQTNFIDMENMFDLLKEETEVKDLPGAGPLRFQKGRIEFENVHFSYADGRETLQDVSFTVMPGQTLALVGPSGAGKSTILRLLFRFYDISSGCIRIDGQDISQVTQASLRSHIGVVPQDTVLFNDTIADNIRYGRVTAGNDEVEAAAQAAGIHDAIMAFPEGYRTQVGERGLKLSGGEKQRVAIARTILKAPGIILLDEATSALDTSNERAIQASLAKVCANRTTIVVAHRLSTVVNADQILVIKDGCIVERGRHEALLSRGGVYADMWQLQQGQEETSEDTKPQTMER
Myeloid diff MLP = induction of myeloid progenitor differentiation, primary screen, cell-based, flow cytometry, MLPCN library. ER-HoxA9 myeloid progenitors, lysozyme-GFP differentiation. calls only at 10 µM. actives 1% (n = 360,000). AID 624256, 2012;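 active = normalized GFP-positive differentiation at or above the plate's own cutoff, the solvent-only control mean plus 3 SD; inconclusive = no clear call, values can overlap the other calls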;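 also: cells exposed to compound for four days before flow analysis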
Vif inh = HIV Vif self-association inhibitors, primary screen, imaging, HEK293T, single point. HEK293T cells, Vif self-association by quenched fluorescence, 24 h. inhibition, % at 7.49 µM. actives 0.35% (n = 340,000); in the data active = inhibition above about 50%, passing the limit was not always enough; inconclusive = no clear call, values can overlap the other calls; inactive = below about 31%
Myeloid diff CP1 = inducers of myeloid progenitor differentiation, confirmation, cell-based, GFP/Mac1 flow cytometry, cherry pick 01. AID 651706, 2012. calls only. actives 2% (n = 2,300). ER-HoxA9 myeloid progenitors, GFP/Mac1 double-positive flow. shares compounds with Myeloid diff MLP;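 active = share of green or green-and-red cells above 9 and 9% in run 1 or 4 and 3% in run 2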
GFP autofluor = flagged as fluorescent in myeloid differentiation counter-screen; ER-HoxA9 myeloid progenitors, no estrogen, GFP autofluorescence flow cytometry; vehicle wells 0%, positive control 100%; fluorescence response, % (concentration not given with the values); AID 651707; shares compounds with Myeloid diff MLP; actives 7.4% (n = 2,300);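 active = over 5% cells positive for green fluorescent reporter, or over 2% positive for both it and APC stain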
Each line names hits and unclear results; the compound was inactive in the other large screens (follow-up assays come after a bar, where shown).

CN(C)C(=O)[C@H]1[C@H](CO)[C@H]2Cn3c(ccc(-c4cccnc4)c3=O)[C@H]2N1Cc1ccccc1F	none (no result: Glyco luc inh, ABCB6 inh 2, Myeloid diff MLP, Vif inh)
C[C@@H]1CN([C@@H](C)CO)C(=O)c2cc(NC(=O)Cc3cn(C)c4ccccc34)ccc2O[C@@H]1CN(C)C(=O)Nc1ccc(F)cc1	none (no result: Glyco luc inh, ABCB6 inh 2, Myeloid diff MLP, Vif inh)
CCN(CC)S(=O)(=O)c1ccc2oc(SCC(=O)Nc3cc(C)on3)nc2c1	Myeloid diff MLP active | Myeloid diff CP1 inactive | GFP autofluor inactive
COc1ccc(-n2c(Cc3cccn3C)nnc2SCC(=O)Nc2nc(C)cs2)cc1	none | Myeloid diff CP1 inactive | GFP autofluor inactive
CCCC#Cc1ccc2c(c1)O[C@H](CN(C)Cc1cccnc1)[C@H](C)CN([C@@H](C)CO)S2(=O)=O	none (no result: Glyco luc inh, ABCB6 inh 2, Myeloid diff MLP, Vif inh)
Cc1ccc(CNC(=S)NC2CCCCC2)cc1	none (no result: Vif inh)
Cc1c(Br)c(O)c(Br)c2sc(=O)oc12	none (no result: RAD54 inh) | Myeloid diff CP1 inactive | GFP autofluor inactive
C[C@H](CO)N1C[C@H](C)[C@H](CN(C)C(=O)Nc2ccc3c(c2)OCO3)OCCCC[C@H](C)Oc2ccc(NS(=O)(=O)c3ccc(Cl)cc3)cc2C1=O	none (no result: Glyco luc inh, ABCB6 inh 2, Myeloid diff MLP, Vif inh)
c1cc(-c2cc3nc(NC4CCCCC4)ccn3n2)ccc1OCCN1CCOCC1	none (no result: Vif inh) | Myeloid diff CP1 inactive | GFP autofluor inactive
COc1ccc(C(=O)Nc2cccc(C(=O)N/N=C/c3ccc(OC)cc3OC)c2)cc1	none | Myeloid diff CP1 inactive | GFP autofluor inactive
CCN(CC)c1ccc(/C=C2\CCC(/C=N/NC(=O)c3ccc(=O)n(C)c3)=C2N2CCOCC2)cc1	Myeloid diff MLP active (no result: RAD54 inh) | Myeloid diff CP1 inactive | GFP autofluor 98
CCOc1ccc(N(Cc2cc3cc(OC)ccc3[nH]c2=O)C(=O)C2CCCO2)cc1 (stereo unspecified)	Myeloid diff MLP active | Myeloid diff CP1 inactive | GFP autofluor inactive
COc1ccc(-c2cc(-c3cc(OC)ccc3O)[nH]n2)cc1	none | Myeloid diff CP1 inactive | GFP autofluor inactive
CCn1c2ccccc2c2cc(N=C3SC(CC(=O)Nc4ccccc4OC)C(=O)N3C)ccc21 (stereo unspecified)	Myeloid diff MLP active (no result: RAD54 inh) | Myeloid diff CP1 inactive | GFP autofluor inactive
O=C(/C=C\Nc1ccccn1)c1ccc(Cl)cc1	Myeloid diff MLP active | Myeloid diff CP1 inactive | GFP autofluor inactive
COc1cc(CNC(C)c2ccccc2)cc(Br)c1OCc1ccccc1 (stereo unspecified)	none
Cc1ccc(S(=O)(=O)N(Cc2cc3cccc(C)c3[nH]c2=O)c2ccccc2)cc1	Myeloid diff MLP active | Myeloid diff CP1 inactive | GFP autofluor inactive
Cc1ccc(NC(=O)Cn2nnc(C(=O)NCc3cccs3)c2N)cc1F	Myeloid diff MLP active | Myeloid diff CP1 inactive | GFP autofluor inactive
CCOC(=O)CS(=O)(=O)c1nc(-c2ccccc2)cc(C(F)(F)F)n1	none (no result: RAD54 inh)
COc1ccc(CSc2nc(CSC)cc(N3CCOCC3)n2)cc1	Myeloid diff MLP active | Myeloid diff CP1 inactive | GFP autofluor inactive
CCCCNC(=O)C[C@@H]1C[C@@]2(C(=O)OC)CC(C)(C)CC=C2N(Cc2ccc3c(c2)OCO3)C1=O	none (no result: RAD54 inh, Glyco luc inh, ABCB6 inh 2, Vif inh)
C[C@H]1CN([C@@H](C)CO)C(=O)c2cc(NS(=O)(=O)c3ccc(Cl)cc3)ccc2O[C@H]1CN(C)S(=O)(=O)c1ccc(F)cc1	none (no result: Glyco luc inh, ABCB6 inh 2, Myeloid diff MLP, Vif inh)
O=C1[C@H]2[C@@H](c3ccc(F)cc3)N3C(=O)N(c4cccc(F)c4)C(=O)[C@@]3(Cc3ccccc3)[C@H]2C(=O)N1C1CCCCC1	none
O=C1C=C(O)CC2(CCCCC2)C1	Myeloid diff MLP active (no result: RAD54 inh) | Myeloid diff CP1 inactive | GFP autofluor inactive
Cc1ccccc1Nc1nc(N)nc(CSc2n[nH]c(N)n2)n1	Myeloid diff MLP active (no result: RAD54 inh) | Myeloid diff CP1 inactive | GFP autofluor inactive
Cc1ccc(NC(=O)/C(=C\c2cccc(Br)c2)NC(=O)c2ccco2)cc1	none (no result: RAD54 inh)
COc1cccc(CNC(=O)CN(C)S(=O)(=O)c2cnc[nH]2)c1	Myeloid diff MLP active | Myeloid diff CP1 inactive | GFP autofluor inactive
c1coc(CNC2C3CC4CC(C3)CC2C4)c1 (stereo unspecified)	none | Myeloid diff CP1 inactive | GFP autofluor inactive
Cc1noc(C)c1NC(=O)N(C)C[C@@H]1Oc2ncc(C#CC3CCCC3)cc2C(=O)N([C@@H](C)CO)C[C@H]1C	none (no result: Glyco luc inh, ABCB6 inh 2, Myeloid diff MLP, Vif inh)
Cc1ccc2c(c1)[C@H]1[C@H](CO2)[C@H](c2ccccc2)[C@]2(C)C(=O)Nc3cc(Cl)ccc3C(=O)N12	none
c1coc(CNC2CCCCCCC2)c1	none
COc1cc(OC)cc(C(=O)NNC(=O)c2ccccn2)c1	Myeloid diff MLP active | Myeloid diff CP1 inactive | GFP autofluor inactive
Cc1noc(C)c1S(=O)(=O)N(C)C[C@@H]1OCCCC[C@H](C)Oc2ccc(NS(=O)(=O)c3ccc(Cl)cc3)cc2C(=O)N([C@@H](C)CO)C[C@H]1C	none (no result: Glyco luc inh, ABCB6 inh 2, Myeloid diff MLP, Vif inh)
CC1CCCC(NC(=O)CN2C(=O)COc3ccccc32)C1C (stereo unspecified)	none
COc1ccc([C@H]2C[C@H](n3cc(COC(=O)c4ccccc4)nn3)[C@@H](O)CN2C(=O)C2CCCCC2)cc1	none | Myeloid diff CP1 inactive | GFP autofluor inactive
O=C(COC(=O)c1cccnc1Cl)Nc1ccc2c(c1)OCCO2	Myeloid diff MLP active | Myeloid diff CP1 inactive | GFP autofluor inactive
N#C/C(=C/c1cccn1-c1cccc(C(=O)O)c1)c1ccc(F)cc1	Myeloid diff MLP active (no result: RAD54 inh) | Myeloid diff CP1 inactive | GFP autofluor inactive
O=C(CSc1nnnn1-c1ccccc1)NCC1(N2CCCCC2)CCCCC1	none
COc1ccc(Nc2ncnc3sccc23)cc1	none
C[C@@H]1CN([C@@H](C)CO)C(=O)c2cc(C#C[C@@H](C)O)cnc2O[C@H]1CN(C)C(=O)Nc1ccc(F)cc1	none (no result: Glyco luc inh, ABCB6 inh 2, Myeloid diff MLP, Vif inh)
Cc1ccc(S(=O)(=O)Nc2ccc3c(c2)CC(=O)N([C@H](C)CO)C[C@@H](C)[C@@H](CN(C)Cc2ccc(C(=O)Nc4ccccc4N)cc2)O3)cc1	none (no result: Glyco luc inh, ABCB6 inh 2, Myeloid diff MLP, Vif inh)
O=C(CNS(=O)(=O)c1ccccc1)Nc1cccc([N+](=O)[O-])c1	Myeloid diff MLP active (no result: RAD54 inh) | Myeloid diff CP1 inactive | GFP autofluor inactive
COCc1cc(=O)[nH]c(Nc2nc3ccc(C)cc3o2)n1	none (no result: RAD54 inh) | Myeloid diff CP1 inactive | GFP autofluor inactive
CC(=O)Nc1ccc(C2=CC(=O)C[C@H](c3ccc(Cl)cc3)C2)cc1	none | Myeloid diff CP1 active | GFP autofluor inactive
O=C(c1ccoc1)N1CCC2(CC1)Oc1ccc(Cl)cc1C(=O)C21CC(c2ccc(Cl)cc2)=NO1 (stereo unspecified)	none
COc1ccccc1NC(=O)Nc1ccc2c(c1)C(=O)N(C)C[C@@H](OC)[C@H](C)CN(C)[C@H](C)CO2	none (no result: Glyco luc inh, ABCB6 inh 2, Myeloid diff MLP, Vif inh)
COc1cc(/C=C2/SC(=O)NC2=O)ccc1Oc1ccc([N+](=O)[O-])cc1[N+](=O)[O-]	Myeloid diff MLP active (no result: RAD54 inh) | Myeloid diff CP1 inactive | GFP autofluor inactive
